Reference: the supplement of paper PMC11417369
Over roughly 25,000 sequences, “ln(normalized median fluorescence intensity)” has its median near 6.7; the highest 2% begin near 10. For the sample, the highest values were picked, then their nearest neighbours and some sequences at random.

Test system: PfHDP1 homeodomain (GST-tagged)
Assay: gcPBM binding intensity (ln(normalized median fluorescence intensity)); higher = stronger DNA binding
Summary of the method: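 GST-tagged P. falciparum DNA-binding domains, expressed in E. coli (about 25 μg on average), were applied for 1 h to an Agilent 4 × 180k array of primer-extended double-stranded 36-bp intergenic genomic probes plus negative controls. The binding buffer was 1× PBS with 1% milk, 0.2 mg/ml BSA, 0.5% salmon testes DNA and 0.03% Triton X-100. Bound protein was detected with Alexa488 anti-GST antibody and scanned at 488 nm. Binding intensity is the highest Masliner-normalised natural-log median intensity across replicate spots of either probe orientation.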

Sequence	gcPBM binding intensity (ln)
TCTTTCTAAAGATGTAGTACAAAATAAATATAATAT [XGTACX_site6564]	6.87
GTAAATATGTTTATTAGTACACATATGAAAATAAAT [XGTACX_site5820]	6.42
AAAATTTAATATAATGCACACATAAAACAAAAACAA [CACACA_site8071]	9.14
CAAATAGCTAGCTGTGCACACAAACATATTTTCCAA [CACACA_site879]	11
AATACAAAAAAAGGTACACACATAATATATTTATTA [CACACA_site2628]	6.46
AAAATTAAACTCACACCACACACAAAAAAAAAAAAA [CACACA_site8131]	6.32
AACGTTCAATTTAAATGTACAAATGTATTTAAATAT [XGTACX_site315]	6.38
ATTATGTATATAAATTAACACACATATGTGGTTAAT [CACACA_site9028]	6.37
CACACGCACAGACACACACACACACGGATATAAATA [CACACA_site6301]	7.76
TCAAGTATTAAAATGGGTACATAAATATGTGTATAT [XGTACX_site5884]	6.63
TTTTGAAACATATGATGTACACGAACATTTAAAAAA [XGTACX_site474]	6.6
AGTAATAGTTTGTGCACACTCAAGTATATCATAGAT [CACACA_site6082]	11.1
TTTACATTTATGTGCACACATTCCATTTGAAAGTAA [CACACA_site1953]	10.9
AATTTTTGTTACAAGATGCACTTAATTTTTCTAAAT	7.92
TGTAATATATGTATTGCACACCTATAACCATTATTT [CACACA_site8422]	9.86
TAATTTCTTATGTAGTGTACAAATAATATATGATAT [XGTACX_site597]	6.39
ACATAAAATAAATATACACACATATGTATATATTAT [CACACA_site3041]	6.59
GAACAAATTAAATAGGTGCATTAACATGTTCTATTT [GTGCAC_site9729]	10.1
GTATAATTATGTGCACGTACATATTTTATTATATAT [XGTACX_site8586]	10.9
AGTAAATAACACAAATATGAATGAAAAAAAAAATAT [GTGCAC_negctrl_site235]	6.82
TTTTTTTTTTATGAAAGTACATATGAAAAATACGAA [XGTACX_site3451]	6.53
TCTTTCCTTATTAAAACACACAAATACATTATTTAA [CACACA_site2147]	6.7
TAAATTTTAATATGCACACAAAATGTTATATTAAAA [CACACA_site4366]	9.86

Sequence	gcPBM binding intensity (ln)
TAATAAATCCTATATAGTACATATATGCAAGTATGT [XGTACX_site3955]	6.97
CATATATATCGTAATGCACACATGTAATTTCATAAT [CACACA_site811]	10.7
ATTACACATATAGTAGTGCAATAACTCCAAAAAAAA	9.55
TTTTGAAGTAATACATGTACTTAAATTACTAAAAAA [XGTACX_site1955]	6.04
AATATATAGAAACACACACACAAAAAAAAAAAAAAA [CACACA_site1326]	6.47
AAAATCTAATATAATGCACACATAAAAAAAAATCAA [CACACA_site9211]	9.65
TTTAAAACCCTAAAAAAAAAAAAAAAAAAAAAAAAA [CACACA_negctrl_site1212]	6.26
TTTATATTAATTGATGTGCACTGAAATATTTGTCCA [GTGCAC_site9655]	9.08
TACCAAAAAAAAAAAAATAAAAATAAAAAAAAAAAT [CACACA_negctrl_site1714]	6.27
GAAATTAAATGACATACACACTATATTATAGATTTT [CACACA_site7468]	6.23
CCATAATATTATAGACGTACGAATATATATAAAAGA [XGTACX_site7295]	7.24
AGCACATAAATAATTAAACACACATTGTTCTAGACA [CACACA_site8746]	6.3
AAATAATATGTAATCAAATTCACCAAACGAAAAAAA [TGCATGCA_negctrl_site33]	6.59
AATGTGTTCATATATGCACACGCATATATATTATTG [CACACA_site9274]	9.95
ACTTTTTTGAACAACGTGCACGTATTCATAACAAAA	10.6
AAAAGATAATTATGCACACACACACCCAGACACAAC [CACACA_site5428]	10.4
TTTATATTATTATATCTTATTAATTATTTATCATTT [TGCATGCA_negctrl_site73]	6.23
TCTTAAAATATATAGGTGCAAAAAAAAAAAAAAAAA	8.62
ATATAAATACGGTGTGCACACACATAATATATATAT [CACACA_site2271]	11.1
TTTTTTTATATAGACACAAAAGAAAATTACATATAC [CACACA_negctrl_site235]	6.49
TATAAAAAAATAAAAGGAATATACTTGCAAAGGGTA [CACACA_negctrl_site1438]	8.14
TTATCACATTATTGCACACACATAAAGAAAAAAATA [CACACA_site2841]	9.63
AAAAATATTTAAAATACACACATATCTATAATATAT [CACACA_site7032]	6.36
